# Data published in PubChem BioAssay (NCI).
# About 83,000 compounds went through this panel and 20% of them were active in at least one assay; those are over-represented in the sample as a whole.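 For each line, cells grew in 96-well plates with the test compound present at a single concentration for 48 hours.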 The source made the active and inactive calls.
# Tested on: NCI-H522 lung
# Experiment: NCI-60 one-dose screen, 48 h (100 = growth as untreated, 0 = no growth, -100 = all killed)
# Details: 10 µM unless noted
# Method: Growth inhibition of the NCI-H522 human Non-Small Cell Lung tumor cell line is measured as a screen for anti-cancer activity. Cells are grown in 96 well plates and exposed to the test compound for 48 hours. Compounds are tested at a single concentration, which is 10^-5 M for most compounds. The reported endpoint is percent growth (GI% or GIPRCNT), where numbers from 0 - 100% represent growth inhibition, and numbers from -100% - 0 represent cell death. For example, a value of 40 represents 60% growth inhibition. A value of 0 means no net growth occurred over the course of the experiment. A value of -40 indicates 40% of cells at the beginning of the experiment died by the end of the experiment. A value of -100 means all cells are dead at the end of the experiment.
# NCI-60 Human Tumor Cell Lines Screen was performed using the standard one-dose NCI protocol, which is described in more detail at https://dtp.cancer.gov/discovery_development/nci-60/default.htm.
# Compounds with GIPRCNT values below 10 were considered active. Activity score was based on GIPRCNT using the following formula: […]
# Score is 0 for GIPRCNT values of 100 or above, 50 for GIPRCNT values of 0, and 100 for GIPRCNT values of -100.
row,SMILES,growth
1,Cc1ccccc1NC(=O)Oc1ccc(Cl)cc1C(=O)c1ccccc1,88.4% (inactive)
2,O=C1NC(=O)/C(=C\c2ccncc2)N1,94.7% (inactive)
3,CSCC[C@@H]1C(=O)N(C)[C@H](C(C)(C)C)N1C(=O)c1ccccc1,107% (inactive)
4,O=C(c1ccccc1O)N1CCCC1,76.1% (inactive)
5,S=CN1CCCCC1,109% (inactive)
6,NS(=O)(=O)c1cc(=O)[nH]c(=O)[nH]1,74.5% (inactive)
7,CC(=O)Nc1ncc(S(=O)(=O)c2ccc([N+](=O)[O-])cc2)s1,94.3% (inactive)
8,COc1cc(N)c2ncccc2c1Cl,81.8% (inactive)
9,C=CCc1cc(OC)c(OC)c(OC)c1,101% (inactive)
10,O=S(=O)(O)c1ccc(O)c(C2CCCCC2)c1,98.5% (inactive)
11,CC(C)Sc1ncnc2nc[nH]c12,109% (inactive)
12,C#CC(O)c1ccccc1 (stereo not given),102% (inactive)
13,CCOS(=O)(=O)c1ccc([N+](=O)[O-])cc1,94.3% (inactive)
14,CCCCCCCCCCCCCCCCCCSC(=N)N,90.1% (inactive)
15,Nc1ncc([N+](=O)[O-])cn1,71.2% (inactive)
16,CCC(=O)Oc1ccc2ccccc2c1,99.5% (inactive)
17,O=C(NCc1ccccc1)c1cccc([N+](=O)[O-])c1,84.1% (inactive)
18,Cc1cc2nc(C)c(C)nc2cc1C,95.6% (inactive)
19,O=[N+]([O-])c1ccc(-c2nc(N(CCO)CCO)c3ccccc3n2)o1,-54% (active)
20,O=S1(=O)c2ccccc2Oc2ccccc21,78.2% (inactive)

row,SMILES,growth
1,NC(=O)OCCO,96.1% (inactive)
2,C=C(C)[C@@H]1CC[C@]2(CO)CC[C@]3(C)[C@H](CC[C@@H]4[C@@]5(C)CC[C@H](O)C(C)(C)[C@@H]5CC[C@]43C)[C@@H]12,40.2% (inactive)
3,NNC(=O)CCCCl,104% (inactive)
4,CCC(=O)Oc1c(C)cc(O)c2ccccc12,84.5% (inactive)
5,CC(=O)c1cccs1,89.3% (inactive)
6,Cc1ccc([N+](=O)[O-])c(C)n1,98.9% (inactive)
7,NNC(=O)c1ccccc1N,130% (inactive)
8,NC(CCl)=NCC12CC3CC(CC(C3)C1)C2,-58.7% (active)
9,O=Cc1ccc(F)cc1,97.8% (inactive)
10,Cc1ccc(N2C(=O)c3cccc4c(N)c(S(=O)(=O)O)cc(c34)C2=O)cc1,84.5% (inactive)
11,c1cc(CNCCNCc2ccncc2)ccn1,108% (inactive)
12,CC(C)c1ccccc1NC(=O)N1CCC(C(C)C)CC1,106% (inactive)
13,Nc1ccc2ccccc2c1-c1c(N)ccc2ccccc12,37.1% (inactive)
14,O=c1n(CC2CO2)c(=O)n(CC2CO2)n1CC1CO1 (stereo not given),31.4% (inactive)
15,CN1C(=O)NC(c2ccc(Cl)cc2)(c2ccc(Cl)cc2)C1=O,108% (inactive)
16,Cn1c(=O)c2[nH]c(CC(=O)O)nc2n(C)c1=O,86.4% (inactive)
17,CCOC(=O)/C(C)=C\c1ccc(OC)c(OC)c1,107% (inactive)
18,OCC(O)COc1ccc(Cl)cc1Cl (stereo not given),79.5% (inactive)
19,COc1ccc(Br)c(C=O)c1,98.2% (inactive)
20,O=C(OCc1ccccc1)n1nnc2ccccc21,100% (inactive)
